In PubChem BioAssay (NCI) one finds growth data, which are given here for 40 compounds.

Structures are written as SMILES. The panel holds about 83,000 compounds, 20% with a hit somewhere; the sample as a whole holds those more often.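 A percent growth of 40 corresponds to 60% growth inhibition; 0 means no net growth; -100 means all cells died. Active threshold: below 10.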 Values without a mark were called inactive. The source made the active and inactive calls.

This assay deals with CCRF-CEM leukemia. Put plainly: NCI-60 one-dose screen, 48 h (100 = growth as untreated, 0 = no growth, -100 = all killed). The settings on record: 10 µM unless noted. The protocol:
Growth inhibition of the CCRF-CEM human tumor cell line is measured as a screen for anti-cancer activity. Cells are grown in 96 well plates and exposed to the test compound for 48 hours. Compounds are tested at a single concentration, which is 10^-5 M for most compounds. The reported endpoint is percent growth (GI% or GIPRCNT), where numbers from 0 - 100% represent growth inhibition, and numbers from -100% - 0 represent cell death. For example, a value of 40 represents 60% growth inhibition. A value of 0 means no net growth occurred over the course of the experiment. A value of -40 indicates 40% of cells at the beginning of the experiment died by the end of the experiment. A value of -100 means all cells are dead at the end of the experiment.
NCI-60 Human Tumor Cell Lines Screen was performed using the standard one-dose NCI protocol, which is described in more detail at https://dtp.cancer.gov/discovery_development/nci-60/default.htm.
Compounds with GIPRCNT values below 10 were considered active. Activity score was based on GIPRCNT using the following formula: […]
Score is 0 for GIPRCNT values of 100 or above, 50 for GIPRCNT values of 0, and 100 for GIPRCNT values of -100.
Regarding `COc1ccc(C(=O)c2cc3c(N)c(C(=O)Nc4cccc(OC)c4)sc3nc2C)cc1`, the growth is 7.12% (active). The figure for `CC1=NNC(=O)C1CCC(=O)N/N=C(\C)c1ccc2ccccc2c1` (stereo not given) is 105%; for `CSc1nc(O)c(-c2ccccc2)c(=O)[nH]1` it is 102%. For `CC(=O)N1c2ccccc2NC2=C(C(=O)N(C)C2(C)C)C1C` (stereo not given), the growth was 20.7%. Take `Cc1cccc(Oc2ccc(Nc3ncnc4ccc(NC(=O)CN(C)C)cc34)cc2Cl)c1`: the growth was 47.7%.

As for `O=C(Nc1sc2c(c1C(=O)O)CCCC2)c1cccc(C(F)(F)F)c1`, the growth is 85.3%. The figure for `Clc1ccc(C2CC(c3cccc(Nc4ccncc4)c3)=NN2c2ccc(Cl)cc2)cc1` (stereo not given) is 2.88% (active).

For the compound `Cc1ccc(C(=O)Nc2ccccc2C(=O)N/N=C(\c2ccccc2)c2ccccn2)cc1`, the growth was 8.79% (active). Then `CNC(=O)NCC1OC(n2cnc3c(NC(=O)Nc4ccccc4)ncnc32)C(O[Si](C)(C)C(C)(C)C)C1O[Si](C)(C)C(C)(C)C` (stereo not given), with 42.6%; and `Clc1ccc(N2N=C(c3cccc(Nc4ccncc4)c3)CC2c2ccc3c(c2)OCO3)cc1` (stereo not given), with 5.74% (active); and `COc1cc2nc(-c3ccc(C(F)(F)F)cc3)cc(OCCN3CCC(O)CC3)c2cc1OC`, with 84.8%. `CCCCN(CCCC)CCc1c(C)cc(C)c(CCN(CCCC)CCCC)c1O`: the growth was 26.6%. The figure for `Nc1c(C(=O)Nc2cccc3ccncc23)sc2nc3c(cc12)C(=O)CCC3` is 21.5%; for `Cc1cccc(Oc2ccc(Nc3ncnc4ccc(NC(=O)CNCCO)cc34)cc2Cl)c1` it is 72.3%. Then `O=C1Nc2ccccc2/C1=C\c1cccc(/C=C2/C(=O)Nc3ccccc32)n1`, with -51.9% (active); and `CC(=O)Nc1ccc(C(=O)Nc2cc(-c3ccccc3)ccc2N)cc1`, with 80.1%; and `NC(=O)c1cccc(-c2ccccc2N2CCCCC2)c1`, with 89.7%. The figure for `COc1cc2nc(-c3ccc(C(F)(F)F)cc3)cc(OCCCN3CCCCC3)c2cc1OC` is 42.4%; for `c1cnc2nc3c(cc2c1)oc1ccccc13` it is 90.9%. `CCCc1cc2c(cc1Br)OCO2`: the growth is 96.5%. For the compound `Fc1cc(C2=NNC(c3ccc[nH]3)C2)ccc1-n1ccc(C(F)(F)F)n1` (stereo not given), the growth was 68.3%.

In the case of `C(=N\Nc1ncc(-c2cc3cc4c(cc3o2)OCO4)s1)/c1c[nH]c2ccccc12`, the growth is 2.87% (active). Then `c1ccc(C2CC(c3cccc(Nc4ccncc4)c3)=NN2c2ccccc2)cc1` (stereo not given), with 56.9%. Then `CC(C)Cc1ccc(C(C)C(=O)NCc2c[nH]c3ccc(Cl)cc23)cc1` (stereo not given), with 73.8%. Take `CC(C)NC(=O)N1C(=O)CCC1NNC(=O)c1ccc([N+](=O)[O-])cc1` (stereo not given): the growth is 104%. As for `c1ccc2c(-c3c4ccsc4cc4[nH]c5ccccc5c34)c[nH]c2c1`, the growth is 19.8%. Turning to `O=C(Nc1cccc(C2=NCCN2)c1)c1ccc(OCCCOc2ccc(C(=O)Nc3cccc(C4=NCCN4)c3)cc2)cc1`, the growth was 33.5%. As to `c1ccc(-c2nn(-c3ccccc3)[n+](-c3ccccc3-c3ccccc3)n2)cc1`, the growth was 17.2%. The figure for `CC(C)(C)CC(C)(C)Nc1c(-c2ccc(C(F)(F)F)cc2)nc2cnccn12` is 85.8%; for `CC(=O)c1cc2c(N)c(C(=O)Nc3cncc4ccccc34)sc2nc1C` it is 104%; for `O=C1CCCCCCCCC(O)C(O)CCCC(c2cccs2)O1` (stereo not given) it is 47.4%. Take `COc1cc(Nc2cc(O)c3c(=O)cc(-c4ccccc4)oc3c2)cc(OC)c1`: the growth was 10.8%. For the compound `CCC(C)N(CCNc1cc(OC)cc2cccnc12)CCC(C)C` (stereo not given), the growth was 109%.

On to `Cn1c(COC(=O)NCCc2ccccn2)nc2c(N3CCOCC3)nc(Cl)nc21`, for which the growth was -9.98% (active). Then `CCCCc1ccc(Nc2nnc(SCC(=O)NC(=O)NCC)s2)cc1`, with 78.8%.

Regarding `CN1CCN(c2cc(F)c(NC3=C(Cl)C(=O)c4ncccc4C3=O)c(F)c2)CC1`, the growth is -18.2% (active). The figure for `CC(=O)CCSc1ccc(OC(C)=O)cc1` is 75.3%; for `NC(=O)c1ncn(C2OC(CO)C(O)C2O)n1` (stereo not given) it is 67.1%. On to `O=S(=O)(O)c1cc(O)c2c(N=Nc3ccc(Nc4ccccc4)c4c(S(=O)(=O)O)cccc34)cc(S(=O)(=O)O)cc2c1`, for which the growth is 108%.

Regarding `COc1c(Cl)cc(Cl)c2ccc(C=C3C(=O)N(C)C(=O)N(C)C3=O)nc12`, the growth was 99.8%.
